Compound activity from PubChem.
rTrxR1 inhibitor – blocks rat thioredoxin reductase 1. recombinant rTrxR1, NADPH fluorescence consumption, selenite substrate. 390,000 compounds, 1% hits. Potency, µM (doses to about 114 µM), without a hit: top-dose activity change, negative = inhibition, actives largely listed as inhibitors; note: % is set by controls: 0 for no effect and ±100 for the full control effect; nearly all actives have a fitted effect of over 65% in size
Target sequence (O89049 whole entry, looked up): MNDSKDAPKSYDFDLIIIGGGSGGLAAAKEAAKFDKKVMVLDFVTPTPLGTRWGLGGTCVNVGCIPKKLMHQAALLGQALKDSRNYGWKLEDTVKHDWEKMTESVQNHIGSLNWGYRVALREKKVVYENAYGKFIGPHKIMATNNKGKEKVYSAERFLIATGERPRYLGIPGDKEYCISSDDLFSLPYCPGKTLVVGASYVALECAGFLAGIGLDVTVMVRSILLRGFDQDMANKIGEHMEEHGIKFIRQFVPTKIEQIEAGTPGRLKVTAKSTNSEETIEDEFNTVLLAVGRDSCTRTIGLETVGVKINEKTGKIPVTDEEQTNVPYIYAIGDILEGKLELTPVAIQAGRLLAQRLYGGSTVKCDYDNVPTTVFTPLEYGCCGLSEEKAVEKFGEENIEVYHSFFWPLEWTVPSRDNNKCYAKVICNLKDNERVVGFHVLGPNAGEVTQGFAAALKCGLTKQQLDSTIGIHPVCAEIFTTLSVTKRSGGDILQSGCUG
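Rat TrxR1 (90 nM in the dispensed reagent) was pre-reduced with 400 uM NADPH for 5 min at room temperature, then incubated with compound for 15 min. After 400 uM selenite was added, NADPH fluorescence (Ex 340/Em 450 nm) was followed for 8 min.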
GLP1R ag – activates the human GLP-1 receptor. P43220. 380,000 compounds, 0.007% hits. HEK293 GLP-1R CRE-luciferase, luminescence, 4-6 h; cells express a hypersensitive GLP-1R form. Potency, µM (titrated, usually from 45.6 µM), inactives show at the top dose activation, hits mostly activators; note: % of control where 0% means no effect
TrxR1 substrate – rat thioredoxin reductase 1 substrate activity; 390,000 compounds, 0.01% hits; O89049; Potency, µM (series often up to 114 µM), for inactives: top-dose activity change, negative = substrate turnover; purified TrxR1 substrate turnover, NADPH consumption readout; AID 588456; note: % is set by controls: 0 for no effect and ±100 for the full control effect; nearly all actives have a fitted effect of over 50% in size
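Rat TrxR1, dispensed at 90 nM, was prereduced with 400 uM NADPH (final) for 5 min at ~22 deg C, then incubated with compound 15 min before 400 uM selenite. A first-read NADPH fluorescence drop versus no-compound background flagged substrates.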
HEK293 tox – cytotoxicity in counter-screen for GLP-1R inverse agonists | HEK293 cAMP-luciferase reporter cells, luminescence, 24 h | Potency, µM (doses to about 38.3 µM), for the others: at the top dose activity change, negative = inhibition, usual class: inhibitors | 410,000 compounds, 0.13% hits | AID 624418;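 note: loss of luciferase light is scored as toxicity; % is set by controls: 0 for no effect and ±100 for the full control effect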
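MLSMR compounds, 24 hr on cells at 37 deg C/5% CO2; luminescence after luciferase reagent (12 min RT). Inhibition counted as the undesired cytotoxic outcome.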
mIDH1 inhibitor – human IDH1 R132H inhibition; AID 602179; 390,000 compounds, 0.093% hits; O75874; Potency, µM (titrated, usually from 76.6 µM), for inactives: at the top dose activity change, negative = inhibition, hits mostly inhibitors; IDH1-R132H enzyme, NADPH consumption, diaphorase/resazurin fluorescence; note: % is set by controls: 0 for no effect and ±100 for the full control effect; nearly all actives have a fitted effect of over 65% in size
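IDH1-R132H (0.5 ug/mL dispensed) in pH 7.5 Tris buffer was preincubated 30 min with compound, then given a substrate mix of 0.016 mM NADPH and 2 mM alpha-KG for 80 min at room temperature; remaining NADPH was read by diaphorase/resazurin fluorescence.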
GLP1R inv ag – inverse agonists of human GLP-1 receptor; Potency, µM (highest dose often 38.3 µM), for the others: top-dose activity change, negative = inhibition, hits mostly inhibitors; AID 624417; P43220; 410,000 compounds, 1.6% hits; HEK293 GLP-1R CRE-luciferase, luminescence, 24 h; GLP-1R form is constitutively active; note: % is set by controls: 0 for no effect and ±100 for the full control effect; nearly all actives have a fitted effect of over 55% in size
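HEK293 cells stably co-expressing constitutively active GLP-1R and a cAMP-responsive luciferase reporter were seeded in DMEM with 10% Nu serum, given compounds after 12 h, and incubated 24 h at 37 deg C. Luminescence was then read.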
Active calls of the source: *; ? = inconclusive; · = no result shown; [ ] = remark or other dose. Sampled rows, rich in hits. Any-hit rate of the full collection: about 2.7%. Calls come from the whole dose curve; as a rule, active = well fitted curve in the direction sought with a large enough effect; inconclusive = small, poorly fitted or top-dose-only effect, or another doubt; inactive = no such curve, though single readings can be large; an effect the other way counts as inactive or inconclusive. Potency is the fitted concentration of half-maximal effect.

SMILES	rTrxR1 inhibitor	GLP1R ag	TrxR1 substrate	HEK293 tox	mIDH1 inhibitor	GLP1R inv ag
O=C(CCCn1c(=O)c2cccn2c2ccccc21)Nc1cccc(Cl)c1	2%	·	-3%	-8%	·	22%
CC(C)(C)NS(=O)(=O)c1ccc2[nH]c3c(c2c1)CCCCC3	9%[57.1 µM]	7%	6%[57.1 µM]	1%	-5%	?
CC(C)CN(CC(C)C)c1nnc(NC(=O)Nc2cccc(C(F)(F)F)c2)s1	-1%	·	-5%	-5%	2%	-2%
Cc1ccc(/C=N/NC(=O)CSc2nc3ccccc3n2Cc2ccc(Cl)cc2)o1	-11%	-9%	-5%	-23%	1%	10µM*
O=C(NCCc1csc2nc(-c3ccccc3F)nn12)C(=O)Nc1cc(F)ccc1F	13%[57.1 µM]	·	1%[57.1 µM]	6%	-12%	13%
COc1ccc2c(c1)Cc1sc(NC(=O)c3ccc(Cl)cc3)nc1-2	17%	·	7%	-1%	13%	10%
CCOc1ccc(CNC(=O)Cn2cc3c(n2)-c2c(oc(C(=O)N4CCOCC4)c2C)CC3)cc1	?	·	-8%	-1%	0%	-5%
O=C1N(Cc2ccccc2)CC2(Br)COCOC12O (stereo unspecified)	2.2µM*	-1%	8%[11.4 µM]	1%	6%	13%
COC(=O)c1c(C)c2c(C)cc3ccccn3c-2c1C(=O)OC	-11%	30%	-14%	2%	4%	-19%
CC(C)(C)c1ccc(C(=O)N2CCC(=O)N([C@H](COCc3ccccc3)Cc3ccccc3)CC2)cc1	·	-4%	·	?	·	10µM*
O=C1C=C(c2ccc(OC(F)(F)F)cc2)C[C@@H](c2ccc(Cl)cc2)C1	37%	6%	-2%	?	11%	10µM*
CCOc1ccc(CN2CCN(Cc3cc4c(cc3Cl)OCO4)CC2CCO)cc1 (stereo unspecified)	0%	27%	-8%	-15%	1%	7.9µM*
CC(C)[C@H]1COCCS(=O)(=O)N1Cc1cccc([N+](=O)[O-])c1	9%	·	4%	·	·	·
Cc1ccc2c(CC(=O)N(Cc3ccc(Cl)cc3)Cc3ccco3)coc2c1	50µM*	·	-12%	-1%	·	?
CCCOC(=O)c1ccc(Oc2c(-c3ccc(OC)cc3O)n[nH]c2C)cc1	15%	-23%	-1%	?	-6%	8.9µM*
CCOC(=O)c1sc(NC(=S)NC(=O)C2CCCC2)cc1C	-5%	13%	7%[57.1 µM]	-4%	3%	?
CN1CCN(c2ccc(S(=O)(=O)N3CCCCC3)cc2NC(=O)/C=C/c2ccc(Cl)c([N+](=O)[O-])c2)CC1	-9%	-5%	-13%	10µM*	2%	?
CCNC(=O)CC1C(=O)N(c2cccc(OC)c2)C(=O)N1Cc1ccc(OC)c(OC)c1 (stereo unspecified)	6%	2%	0%	-1%	-7%	0%
O=C(N/N=C/C=C/c1ccco1)C(O)c1ccccc1 (stereo unspecified)	13µM*	-4%	-3%	5%	8%	0%
CC(=O)Nc1ccc(SCCN2CCN(CCc3ccccc3)CCC2=O)cc1	128%	·	-24%	·	·	·
